Experiment [1] can be described thus: optical density shifts of acrAB sulA E. coli – strain DRC41, OD650, 48 h, E. coli filamentation inducer project, primary screen (AID 1152).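 Note: E. coli MC1000 strain DRC41 lacking acrAB efflux pump and sulA.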 The conditions noted are these: higher = more signal, called active from +8 up or from −8 down.
The nature of experiment [2]: probe aLefty1 binding on compound microarray – biochemical, small-molecule microarray, 635/667 nm fluorescence, primary screen (AID 1153).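 Note: score merges spot fluorescence with signal-to-noise ratio from the scanned slide images.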 The following applies: higher = more signal.
Experiment [3] can be described thus: plasmodial surface anion channel blockers, osmotic lysis – cell-based, P. falciparum Indochina, OD700, 1 h, primary screen (AID 1154). The following applies: P. falciparum Indochina infected RBC osmotic lysis, higher = more signal, called active from +8 up or from −8 down.
The nature of experiment [4]: plasmodial surface anion channel blockers, osmotic lysis – cell-based, P. falciparum Indochina, OD700, 2 h, primary screen (AID 1155).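 Note: lysis reports solute entry through the parasite surface anion channel PSAC.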 The following applies: P. falciparum Indochina infected erythrocytes, higher = more signal, called active from +8 up or from −8 down.
Experiment [5] in a line: changes in parasitized red cell lysis, either direction – P. falciparum Indochina, OD700, 3 h, PSAC antagonist project, primary screen (AID 1156). The conditions noted are these: P. falciparum-infected erythrocytes, osmotic lysis, higher = more signal, called active from +8 up or from −8 down.
The nature of experiment [6]: plasmodial surface anion channel blockers, osmotic lysis – cell-based, P. falciparum Indochina, OD700, 18 h, primary screen (AID 1157). The following applies: P. falciparum Indochina infected erythrocytes, osmotic lysis OD700, 18 h; higher = more signal, called active from +8 up or from −8 down.
Experiment [7] in a line: S6 kinase pathway phospho-S6 level changes – cell-based, A549, cytoblot, luminescence, serum-stimulated, primary screen (AID 1158).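 Note: serum-stimulated A549 lung adenocarcinoma cells; signal is phosphorylated S6 detected by cytoblot immunostaining with HRP secondary.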 The following applies: 5 h, higher = more signal.
Experiment [8] addresses NADPH oxidase 2 (Homo sapiens) (UniProt P04839). The experiment can be described thus: compounds shifting NOX2 Amplex Red fluorescence – cell-based, HEK293-NOX2, PMA-stimulated, NOX inhibitor project, primary screen (AID 1159). Note: test concentration not given here. The following applies: 45 min, higher = more signal, called active from +8 up or from −8 down.
The target in experiment [9] is NADPH oxidase 4 (Homo sapiens) (UniProt Q9NPH5). The experiment can be described thus: compounds shifting NOX4 Amplex Red fluorescence – cell-based, HEK293-NOX4, tetracycline-induced, NOX inhibitor project, primary screen (AID 1160). The conditions noted are these: HEK293-NOX4, Amplex Red H2O2 fluorescence, 45 min; higher = more signal, called active from +8 up or from −8 down.

Experiment [10] deals with NADPH oxidase 5 (Homo sapiens) (UniProt Q96PH1). The experiment can be described thus: compounds shifting NOX5 Amplex Red fluorescence – cell-based, HEK293-NOX5, NOX inhibitor project, primary screen (AID 1161). The conditions noted are these: HEK293-NOX5, ionomycin, 45 min, higher = more signal.
Experiment [11] can be described thus: compound effects on lung adenocarcinoma cell viability – A549, calcein-AM fluorescence, 48 h, basal, profiling panel (AID 1162). Note: test concentration not given here. The following applies: higher = more signal.
Experiment [12] can be described thus: compound effects on differentiated 3T3-L1 adipocyte viability – cell-based, 3T3-L1 adipocytes, calcein-AM fluorescence, 48 h, basal, profiling panel (AID 1163). Note: test concentration not given here. The following applies: 3T3-L1 adipocytes viability, higher = more signal.
Experiment [13] is described as follows: compound effects on hepatocellular carcinoma cell viability – HepG2, calcein-AM fluorescence, 48 h, basal, profiling panel (AID 1164). Note: test concentration not given here. The following applies: higher = more signal.
A short description of experiment [14]: compound effects on multiple myeloma cell viability – MM1S, calcein-AM fluorescence, 48 h, basal, profiling panel (AID 1165).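 Note: viability of MM1S multiple myeloma cells under basal unstimulated conditions; test concentration not given here.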 The following applies: higher = more signal.
Experiment [15] in a line: calcein-AM signal in unstimulated myeloma cells – cell-based, calcein-AM fluorescence, 48 h, PK04 Diversity Set, profiling panel (AID 1166).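 Note: cells grown under basal conditions without added stimulus; test concentration not given here.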 The following applies: RPMI8226 myeloma viability, higher = more signal.
Experiment [16] can be described thus: JC-1 mitochondrial signal, unstimulated HepG2 cells – cell-based, JC-1 fluorescence, 24 h, 100 nL compound, profiling panel (AID 1167). Note: test concentration not given here. The conditions noted are these: HepG2 mitochondrial potential, higher = more signal.
Experiment [17] is described as follows: JC-1 mitochondrial signal, unstimulated adipocytes – cell-based, JC-1 fluorescence, 3T3-L1 adipocytes, 24 h, 100 nL compound, profiling panel (AID 1168). Note: test concentration not given here. The following applies: JC-1 mitochondrial fluorescence, higher = more signal, called active from +8 up or from −8 down.
Experiment [18] is described as follows: JC-1 mitochondrial signal, unstimulated myeloma cells – cell-based, JC-1 fluorescence, RPMI8226, 24 h, 100 nL compound, profiling panel (AID 1169). Note: test concentration not given here. The conditions noted are these: JC-1 mitochondrial potential fluorescence, higher = more signal.
Experiment [19] in a line: JC-1 mitochondrial signal, unstimulated MM1S myeloma – cell-based, JC-1 fluorescence, 24 h, 100 nL compound, profiling panel (AID 1170). Note: test concentration not given here. The conditions noted are these: MM1S mitochondrial potential, higher = more signal.
Experiment [20] in a line: resazurin metabolic signal in A549 cells – cell-based, resazurin fluorescence, 24 h, PK04 Diversity Set, profiling panel (AID 1171). Note: test concentration not given here. The conditions noted are these: A549 viability, higher = more signal, called active from +8 up or from −8 down. (In general: The colour change of resazurin is a common sign of viable cells or microbes.)

The source made the active and inactive calls.

Chain of NADPH oxidase 4 (Homo sapiens) (Q9NPH5 whole entry, looked up): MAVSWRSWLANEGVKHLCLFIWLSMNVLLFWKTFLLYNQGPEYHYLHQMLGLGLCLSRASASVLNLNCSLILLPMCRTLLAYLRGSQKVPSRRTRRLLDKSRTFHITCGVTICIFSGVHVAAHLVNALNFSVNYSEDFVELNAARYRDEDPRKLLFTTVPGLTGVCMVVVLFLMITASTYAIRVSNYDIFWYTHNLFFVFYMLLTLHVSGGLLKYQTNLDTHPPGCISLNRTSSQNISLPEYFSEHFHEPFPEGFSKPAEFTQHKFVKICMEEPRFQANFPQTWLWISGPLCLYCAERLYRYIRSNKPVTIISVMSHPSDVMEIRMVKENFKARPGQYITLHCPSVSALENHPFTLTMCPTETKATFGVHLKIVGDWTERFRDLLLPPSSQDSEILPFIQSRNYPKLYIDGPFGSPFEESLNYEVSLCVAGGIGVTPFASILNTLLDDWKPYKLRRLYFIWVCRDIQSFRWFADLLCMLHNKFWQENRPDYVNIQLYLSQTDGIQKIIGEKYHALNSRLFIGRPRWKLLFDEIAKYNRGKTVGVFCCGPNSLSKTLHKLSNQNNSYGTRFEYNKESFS
Chain of NADPH oxidase 5 (Homo sapiens) (Q96PH1 whole entry, looked up): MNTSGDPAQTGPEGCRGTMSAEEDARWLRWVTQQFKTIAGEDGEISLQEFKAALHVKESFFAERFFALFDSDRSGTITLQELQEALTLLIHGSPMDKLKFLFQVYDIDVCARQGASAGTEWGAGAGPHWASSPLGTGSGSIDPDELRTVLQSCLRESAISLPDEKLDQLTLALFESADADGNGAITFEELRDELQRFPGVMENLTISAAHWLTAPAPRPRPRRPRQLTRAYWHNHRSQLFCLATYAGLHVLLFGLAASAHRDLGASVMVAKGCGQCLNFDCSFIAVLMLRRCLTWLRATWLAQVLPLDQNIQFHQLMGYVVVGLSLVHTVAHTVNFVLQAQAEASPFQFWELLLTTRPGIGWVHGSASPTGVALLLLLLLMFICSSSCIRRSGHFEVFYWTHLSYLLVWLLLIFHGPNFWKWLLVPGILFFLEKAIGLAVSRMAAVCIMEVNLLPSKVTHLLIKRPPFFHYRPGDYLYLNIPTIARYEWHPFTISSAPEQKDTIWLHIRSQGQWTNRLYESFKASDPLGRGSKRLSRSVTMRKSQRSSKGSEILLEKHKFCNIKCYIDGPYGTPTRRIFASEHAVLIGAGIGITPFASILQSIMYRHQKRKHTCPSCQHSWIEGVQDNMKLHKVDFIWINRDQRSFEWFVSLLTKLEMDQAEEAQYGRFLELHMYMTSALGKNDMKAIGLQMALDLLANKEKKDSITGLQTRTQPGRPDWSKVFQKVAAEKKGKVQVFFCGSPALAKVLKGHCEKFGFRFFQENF
Chain of NADPH oxidase 2 (Homo sapiens) (P04839 whole entry, looked up): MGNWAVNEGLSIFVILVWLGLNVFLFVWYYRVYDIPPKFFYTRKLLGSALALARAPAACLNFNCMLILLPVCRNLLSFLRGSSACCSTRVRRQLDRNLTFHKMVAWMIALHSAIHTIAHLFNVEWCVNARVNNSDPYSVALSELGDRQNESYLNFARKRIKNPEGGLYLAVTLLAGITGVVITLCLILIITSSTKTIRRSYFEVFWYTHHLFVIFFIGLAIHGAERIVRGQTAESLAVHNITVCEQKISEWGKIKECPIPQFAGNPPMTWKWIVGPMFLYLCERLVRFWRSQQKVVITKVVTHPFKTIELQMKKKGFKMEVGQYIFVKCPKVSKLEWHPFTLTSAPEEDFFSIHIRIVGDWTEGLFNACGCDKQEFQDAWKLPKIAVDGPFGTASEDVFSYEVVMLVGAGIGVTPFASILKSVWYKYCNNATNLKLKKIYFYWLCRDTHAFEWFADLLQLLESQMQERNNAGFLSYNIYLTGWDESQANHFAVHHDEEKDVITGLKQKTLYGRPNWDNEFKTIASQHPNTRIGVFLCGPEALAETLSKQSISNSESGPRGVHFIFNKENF

For `CCCC[C@@H](O)C1=C(COC)C[C@H]2C(=O)N(C)C(=O)[C@H]2[C@H]1CO`, the z-score in [1] is 2.54 (inactive); in experiment [3], -0.179 (inactive); in experiment [4], -1.31 (inactive); in experiment [5], -1.12 (inactive); in experiment [6] it was -2.19 (inactive); in [7], 1.59. Besides, the z-score in experiment [8] is -0.342 (inactive); in experiment [9] it was 0.564 (inactive); in experiment [10], 0.819; in [11] it was 1.28; in experiment [12], 1.13; in experiment [13], 1.48. Moreover, the z-score in experiment [14] is -0.211; in experiment [15], 0.536; in [16], 1.23; in [17], -0.987 (inactive); in [18], 0.335; in [19] it was -1.98. Further, the z-score in experiment [20] was 0.368 (inactive). The compound also displayed a composite z-score in [2] of 0.218.
As for `Cc1ccc(S[C@]2(C(=O)NCc3ccccc3)CC(=O)N(C3CCCCC3)[C@@H]2c2ccc(CO)cc2I)cc1`, the z-score in experiment [1] was -0.148 (inactive); in experiment [3], 5.8 (inactive); in experiment [4], 1.34 (inactive); in experiment [5], 1.04 (inactive); in [6], 0.841 (inactive); in experiment [7], 0.0194. Further, the z-score is -0.031 (inactive) in experiment [8]; 0.193 (inactive) in [9]; 1.79 in experiment [10]; -0.0709 in experiment [11]; 0.183 in [12]; 0.398 in experiment [13]. The z-score is -1.93 in experiment [14]; -3.39 in experiment [15]; 0.521 in experiment [16]; 0.97 (inactive) in [17]; -0.464 in experiment [18]; -1.62 in [19]. Besides, the z-score in [20] is -0.99 (inactive). The compound further displayed a composite z-score in [2] of -0.142.
Consider `C=CCNC(=O)[C@@H]1[C@H]2C(=O)O[C@H](c3ccccc3)[C@H](c3ccccc3)N2[C@H](c2ccc(OCCO)cc2)[C@@]12C(=O)N(C(=O)OCCOC)c1ccc(C#Cc3ccc(OC)cc3)cc12`, for which the z-score in experiment [1] is -0.0604 (inactive); in experiment [3], 3.58 (inactive); in experiment [4] it was 1.28 (inactive); in experiment [5] it was 0.0207 (inactive); in experiment [6], 0.776 (inactive); in experiment [7], -0.492. Also, the z-score in experiment [8] is 1.78 (inactive); in experiment [9], 0.437 (inactive); in experiment [10], 0.986; in [11], -0.528; in [12] it was 0.786; in experiment [13] it was -0.834. Moreover, the z-score was -0.845 in [14]; -1.32 in experiment [15]; -0.638 in [16]; 0.8 (inactive) in experiment [17]; -0.813 in experiment [18]; -0.82 in [19]. Further, in [20], the z-score was 0.927 (inactive). Moreover, the composite z-score in experiment [2] was determined as 0.302.
`C=CCNC(=O)[C@@H]1[C@H]2C(=O)O[C@H](c3ccccc3)[C@H](c3ccccc3)N2[C@H](c2ccccc2OCCO)[C@@]12C(=O)N(C(=O)OCCOC)c1ccc(C#CC3(O)CCCCCC3)cc12`: the z-score was 0.592 (inactive) in [1]; 1.95 (inactive) in [3]; 2.02 (inactive) in experiment [4]; 0.167 (inactive) in experiment [5]; 0.996 (inactive) in experiment [6]; 0.152 in experiment [7]. The z-score in [8] was 1.09 (inactive); in [9] it was 0.906 (inactive); in experiment [10] it was 0.337; in [11] it was -0.21; in [12], 1.21; in experiment [13], -1.27. The z-score was -2.55 in experiment [14]; -3.61 in experiment [15]; -0.746 in experiment [16]; -0.389 (inactive) in experiment [17]; -0.816 in experiment [18]; -0.761 in experiment [19]. Further, the z-score in experiment [20] was -0.628 (inactive). The composite z-score in [2] amounted to 0.038.
